Experimental data taken from paper PMC7862700, “An all-to-all approach to the identification of sequence-specific readers for epigenetic DNA modifications on cytosine”.

What was measured:
Test in all cases: DAPPL (digital affinity profiling via proximity ligation, sequencing); 10 mM Tris-HCl pH 7.5, 50 mM NaCl, 1 mM DTT, 4% glycerol, room temperature, 30 min; GST-TFs on glutathione beads, 16-mer random dsDNA library, 0.1% formaldehyde crosslink after washing; high values mean tight binding
FEV = molecular target: T1, FEV (Homo sapiens, UniProt Q99581 1-238); details: protein: recombinant; tags: N-terminal GST; dsDNA, one strand shown
T1 sequence: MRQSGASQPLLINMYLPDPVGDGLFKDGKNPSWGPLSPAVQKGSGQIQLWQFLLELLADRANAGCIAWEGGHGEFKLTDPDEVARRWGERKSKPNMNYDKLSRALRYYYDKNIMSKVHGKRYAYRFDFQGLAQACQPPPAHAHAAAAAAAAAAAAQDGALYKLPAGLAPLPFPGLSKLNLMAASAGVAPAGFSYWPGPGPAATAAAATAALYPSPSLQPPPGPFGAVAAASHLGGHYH
Method in brief: (§1)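 Yeast served to express human transcription factors as GST fusions, which were then captured on glutathione beads and labelled with DNA barcodes. Pooled with a tag-only sample, they were incubated with 200 nmole of a 16-mer random double-stranded DNA library for 30 min at room temperature in Tris/NaCl/DTT/glycerol buffer, washed, crosslinked with 0.1% formaldehyde, ligated by proximity, amplified by PCR and sequenced. Dividing each hexamer's read frequency for a factor by its frequency for the tag-only sample gives the binding signal.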

ETV5 = ETV5 (Homo sapiens, UniProt P41161 1-510); details: protein: recombinant; tags: N-terminal GST; dsDNA, one strand shown
Sequence of ETV5 (P41161 whole entry): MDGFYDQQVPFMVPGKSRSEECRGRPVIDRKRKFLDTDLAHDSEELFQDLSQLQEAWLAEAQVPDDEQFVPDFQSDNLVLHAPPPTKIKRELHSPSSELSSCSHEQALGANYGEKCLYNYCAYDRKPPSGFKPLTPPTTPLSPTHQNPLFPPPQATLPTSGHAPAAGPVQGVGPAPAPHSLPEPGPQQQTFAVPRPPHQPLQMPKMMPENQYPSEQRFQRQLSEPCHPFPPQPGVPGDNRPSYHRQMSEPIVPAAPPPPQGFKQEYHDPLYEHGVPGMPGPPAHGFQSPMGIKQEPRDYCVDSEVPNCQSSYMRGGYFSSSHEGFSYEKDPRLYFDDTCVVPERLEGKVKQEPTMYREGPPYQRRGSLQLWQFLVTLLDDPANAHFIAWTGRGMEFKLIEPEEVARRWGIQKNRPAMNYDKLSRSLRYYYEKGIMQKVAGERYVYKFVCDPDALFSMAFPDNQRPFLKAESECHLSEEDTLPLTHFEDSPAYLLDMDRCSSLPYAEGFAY
Method in brief: as §1

HSF1 = HSF1 (Homo sapiens, UniProt Q00613 1-529); details: protein: recombinant; tags: N-terminal GST; chain copies: 3; dsDNA, one strand shown
Sequence of HSF1 (Q00613 whole entry): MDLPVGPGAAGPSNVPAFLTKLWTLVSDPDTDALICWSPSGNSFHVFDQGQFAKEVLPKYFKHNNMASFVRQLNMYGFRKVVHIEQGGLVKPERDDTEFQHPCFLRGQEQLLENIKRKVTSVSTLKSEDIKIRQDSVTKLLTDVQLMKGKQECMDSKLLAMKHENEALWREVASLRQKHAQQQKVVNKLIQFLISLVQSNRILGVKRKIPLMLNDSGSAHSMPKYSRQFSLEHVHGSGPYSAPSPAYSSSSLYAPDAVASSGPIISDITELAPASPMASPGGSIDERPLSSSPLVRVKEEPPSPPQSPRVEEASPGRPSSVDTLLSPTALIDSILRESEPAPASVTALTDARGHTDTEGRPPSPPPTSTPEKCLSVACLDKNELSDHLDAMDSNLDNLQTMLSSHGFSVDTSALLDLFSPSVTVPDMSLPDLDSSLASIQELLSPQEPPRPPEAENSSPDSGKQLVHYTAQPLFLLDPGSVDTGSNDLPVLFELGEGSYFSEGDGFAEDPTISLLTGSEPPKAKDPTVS
Method in brief: as §1

SPIC = molecular target: T2, SPIC (Homo sapiens, UniProt Q8N5J4 1-248); details: protein: recombinant; tags: N-terminal GST; dsDNA, one strand shown
T2 sequence: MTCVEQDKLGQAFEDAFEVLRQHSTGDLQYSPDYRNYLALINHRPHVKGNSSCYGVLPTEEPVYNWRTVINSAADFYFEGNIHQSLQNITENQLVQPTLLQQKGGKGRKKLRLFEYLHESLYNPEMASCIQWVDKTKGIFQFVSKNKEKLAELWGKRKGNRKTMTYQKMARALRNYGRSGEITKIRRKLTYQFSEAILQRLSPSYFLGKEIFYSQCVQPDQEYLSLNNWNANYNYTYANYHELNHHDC
Method in brief: as §1

ELF4 = ELF4 (Homo sapiens, UniProt Q99607 1-663); details: protein: recombinant; tags: N-terminal GST; dsDNA, one strand shown
Sequence of ELF4 (Q99607 whole entry): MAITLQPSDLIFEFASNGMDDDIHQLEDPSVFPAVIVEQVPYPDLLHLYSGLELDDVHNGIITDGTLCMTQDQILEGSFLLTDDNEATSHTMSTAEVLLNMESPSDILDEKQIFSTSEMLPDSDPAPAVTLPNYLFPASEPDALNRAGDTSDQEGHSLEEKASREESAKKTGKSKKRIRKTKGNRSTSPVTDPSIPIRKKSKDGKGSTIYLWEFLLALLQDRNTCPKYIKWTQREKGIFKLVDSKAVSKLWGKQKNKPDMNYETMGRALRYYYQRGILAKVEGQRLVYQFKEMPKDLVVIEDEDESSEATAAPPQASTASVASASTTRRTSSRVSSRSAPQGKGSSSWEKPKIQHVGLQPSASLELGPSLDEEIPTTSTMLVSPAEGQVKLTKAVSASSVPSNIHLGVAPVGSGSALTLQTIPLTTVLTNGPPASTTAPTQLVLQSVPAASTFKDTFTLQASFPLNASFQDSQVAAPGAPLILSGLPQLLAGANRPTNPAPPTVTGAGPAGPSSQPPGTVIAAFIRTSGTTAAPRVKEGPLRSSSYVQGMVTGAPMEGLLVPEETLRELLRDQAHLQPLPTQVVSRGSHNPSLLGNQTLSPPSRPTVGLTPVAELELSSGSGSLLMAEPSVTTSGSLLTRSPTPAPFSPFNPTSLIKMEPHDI
Method in brief: as §1

ELK4 = molecular target: T3, ELK4 (Homo sapiens, UniProt P28324-2 1-405); details: protein: recombinant; tags: N-terminal GST; dsDNA, one strand shown
T3 sequence: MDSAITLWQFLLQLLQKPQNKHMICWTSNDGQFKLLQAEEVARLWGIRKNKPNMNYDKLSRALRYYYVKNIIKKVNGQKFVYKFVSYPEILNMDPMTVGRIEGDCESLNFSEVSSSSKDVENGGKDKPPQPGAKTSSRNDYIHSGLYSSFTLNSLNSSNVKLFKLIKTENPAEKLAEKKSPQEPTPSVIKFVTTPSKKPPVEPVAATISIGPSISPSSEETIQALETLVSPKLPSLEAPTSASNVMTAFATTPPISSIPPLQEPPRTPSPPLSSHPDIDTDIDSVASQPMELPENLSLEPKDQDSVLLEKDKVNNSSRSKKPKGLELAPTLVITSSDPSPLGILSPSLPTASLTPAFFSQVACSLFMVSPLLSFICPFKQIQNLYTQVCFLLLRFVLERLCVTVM
Method in brief: as §1

ETV2 = molecular target: T4, ETV2 (Homo sapiens, UniProt O00321 1-342); details: protein: recombinant; tags: N-terminal GST; dsDNA, one strand shown
T4 sequence: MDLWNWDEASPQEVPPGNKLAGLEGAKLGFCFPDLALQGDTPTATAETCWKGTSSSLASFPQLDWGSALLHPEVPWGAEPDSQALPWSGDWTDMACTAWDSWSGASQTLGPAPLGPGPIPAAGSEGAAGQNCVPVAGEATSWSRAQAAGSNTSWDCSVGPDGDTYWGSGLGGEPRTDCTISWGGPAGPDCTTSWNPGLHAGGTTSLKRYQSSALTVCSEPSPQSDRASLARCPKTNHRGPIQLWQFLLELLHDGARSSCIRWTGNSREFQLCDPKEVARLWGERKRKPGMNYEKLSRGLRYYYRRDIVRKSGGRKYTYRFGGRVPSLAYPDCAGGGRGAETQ
Method in brief: as §1

ELF3 = molecular target: T5, ELF3 (Homo sapiens, UniProt P78545 1-371); details: protein: recombinant; tags: N-terminal GST; dsDNA, one strand shown
T5 sequence: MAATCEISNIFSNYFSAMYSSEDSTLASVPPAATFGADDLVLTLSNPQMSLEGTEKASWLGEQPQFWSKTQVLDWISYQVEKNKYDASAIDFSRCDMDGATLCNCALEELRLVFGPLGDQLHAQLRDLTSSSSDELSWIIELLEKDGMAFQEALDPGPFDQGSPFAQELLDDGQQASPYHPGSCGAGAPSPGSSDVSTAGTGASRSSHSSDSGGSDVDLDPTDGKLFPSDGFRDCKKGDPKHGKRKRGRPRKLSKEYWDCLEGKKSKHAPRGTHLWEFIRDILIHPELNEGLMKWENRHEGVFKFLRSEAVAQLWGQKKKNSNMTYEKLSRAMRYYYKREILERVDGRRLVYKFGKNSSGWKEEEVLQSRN
Method in brief: as §1

CRX = CRX (Homo sapiens, UniProt O43186 1-299); details: protein: recombinant; tags: N-terminal GST; dsDNA, one strand shown
Sequence of CRX (O43186 whole entry): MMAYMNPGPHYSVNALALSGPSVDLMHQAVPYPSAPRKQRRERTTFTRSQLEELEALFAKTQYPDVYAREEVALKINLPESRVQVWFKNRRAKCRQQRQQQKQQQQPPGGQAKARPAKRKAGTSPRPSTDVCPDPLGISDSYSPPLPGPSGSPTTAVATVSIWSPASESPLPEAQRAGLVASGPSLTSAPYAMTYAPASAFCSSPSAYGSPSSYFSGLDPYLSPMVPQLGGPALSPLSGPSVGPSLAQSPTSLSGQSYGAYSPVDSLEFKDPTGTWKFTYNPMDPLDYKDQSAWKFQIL
Method in brief: as §1

ETV1 = ETV1 (Homo sapiens, UniProt P50549 1-477); details: protein: recombinant; tags: N-terminal GST; dsDNA, one strand shown
Sequence of ETV1 (P50549 whole entry): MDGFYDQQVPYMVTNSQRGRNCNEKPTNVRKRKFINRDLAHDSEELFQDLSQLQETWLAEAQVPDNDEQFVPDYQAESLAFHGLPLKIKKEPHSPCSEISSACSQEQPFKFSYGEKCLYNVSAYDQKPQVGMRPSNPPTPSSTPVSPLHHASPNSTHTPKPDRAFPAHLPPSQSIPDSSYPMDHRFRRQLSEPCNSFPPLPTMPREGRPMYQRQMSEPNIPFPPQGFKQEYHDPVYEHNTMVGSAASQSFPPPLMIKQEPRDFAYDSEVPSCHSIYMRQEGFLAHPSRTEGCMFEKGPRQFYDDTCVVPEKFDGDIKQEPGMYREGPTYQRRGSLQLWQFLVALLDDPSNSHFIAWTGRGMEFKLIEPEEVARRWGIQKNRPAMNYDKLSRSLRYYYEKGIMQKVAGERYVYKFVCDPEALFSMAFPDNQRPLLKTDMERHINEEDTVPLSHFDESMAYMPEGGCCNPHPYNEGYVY
Method in brief: as §1

ERF = molecular target: T6, ERF (Homo sapiens, UniProt P50548 1-548); details: protein: recombinant; tags: N-terminal GST; dsDNA, one strand shown
T6 sequence: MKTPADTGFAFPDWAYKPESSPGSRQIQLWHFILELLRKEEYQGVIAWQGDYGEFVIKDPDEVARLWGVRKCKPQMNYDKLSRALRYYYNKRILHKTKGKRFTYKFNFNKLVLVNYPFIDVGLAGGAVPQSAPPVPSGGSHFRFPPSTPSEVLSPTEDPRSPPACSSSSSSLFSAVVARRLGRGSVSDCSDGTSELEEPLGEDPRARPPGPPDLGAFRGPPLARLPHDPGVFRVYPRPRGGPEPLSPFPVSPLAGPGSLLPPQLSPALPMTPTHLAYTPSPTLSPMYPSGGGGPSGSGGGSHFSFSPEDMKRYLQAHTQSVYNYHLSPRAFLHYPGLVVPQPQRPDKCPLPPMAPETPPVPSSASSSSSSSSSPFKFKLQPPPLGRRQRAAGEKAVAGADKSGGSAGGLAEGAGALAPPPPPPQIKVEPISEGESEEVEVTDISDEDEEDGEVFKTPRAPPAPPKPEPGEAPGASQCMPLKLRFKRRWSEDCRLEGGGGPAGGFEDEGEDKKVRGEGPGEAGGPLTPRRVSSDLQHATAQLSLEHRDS
Method in brief: as §1

ETV3L = molecular target: T7, ETV3L (Homo sapiens, UniProt Q6ZN32 1-361); details: protein: recombinant; tags: N-terminal GST; dsDNA, one strand shown
T7 sequence: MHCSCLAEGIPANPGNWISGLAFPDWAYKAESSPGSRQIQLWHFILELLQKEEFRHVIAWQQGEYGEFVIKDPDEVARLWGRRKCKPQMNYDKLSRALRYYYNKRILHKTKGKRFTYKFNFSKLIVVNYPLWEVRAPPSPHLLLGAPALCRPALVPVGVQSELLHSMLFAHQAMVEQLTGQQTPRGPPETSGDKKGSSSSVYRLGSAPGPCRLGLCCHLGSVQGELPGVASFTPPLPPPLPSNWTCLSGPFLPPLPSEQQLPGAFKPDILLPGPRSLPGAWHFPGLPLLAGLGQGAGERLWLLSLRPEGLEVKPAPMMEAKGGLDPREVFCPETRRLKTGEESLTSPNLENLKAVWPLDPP
Method in brief: as §1

ETS2 = molecular target: T8, ETS2 (Homo sapiens, UniProt P15036 1-469); details: protein: recombinant; tags: N-terminal GST; dsDNA, one strand shown
T8 sequence: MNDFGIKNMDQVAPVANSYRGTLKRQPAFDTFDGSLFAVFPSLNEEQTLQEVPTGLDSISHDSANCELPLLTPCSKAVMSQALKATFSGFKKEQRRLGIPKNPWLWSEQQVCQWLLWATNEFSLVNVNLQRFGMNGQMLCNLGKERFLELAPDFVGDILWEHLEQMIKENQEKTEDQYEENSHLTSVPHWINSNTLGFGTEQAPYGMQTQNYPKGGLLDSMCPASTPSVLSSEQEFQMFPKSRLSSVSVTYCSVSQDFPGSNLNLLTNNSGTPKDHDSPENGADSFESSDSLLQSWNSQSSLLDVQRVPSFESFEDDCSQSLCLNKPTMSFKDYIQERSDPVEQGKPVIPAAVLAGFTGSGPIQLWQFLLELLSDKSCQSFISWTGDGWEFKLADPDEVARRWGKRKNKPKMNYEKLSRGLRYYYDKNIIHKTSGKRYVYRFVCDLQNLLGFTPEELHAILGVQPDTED
Method in brief: as §1

SPDEF = molecular target: T9, SPDEF (Homo sapiens, UniProt O95238 1-335); details: protein: recombinant; tags: N-terminal GST; dsDNA, one strand shown
T9 sequence: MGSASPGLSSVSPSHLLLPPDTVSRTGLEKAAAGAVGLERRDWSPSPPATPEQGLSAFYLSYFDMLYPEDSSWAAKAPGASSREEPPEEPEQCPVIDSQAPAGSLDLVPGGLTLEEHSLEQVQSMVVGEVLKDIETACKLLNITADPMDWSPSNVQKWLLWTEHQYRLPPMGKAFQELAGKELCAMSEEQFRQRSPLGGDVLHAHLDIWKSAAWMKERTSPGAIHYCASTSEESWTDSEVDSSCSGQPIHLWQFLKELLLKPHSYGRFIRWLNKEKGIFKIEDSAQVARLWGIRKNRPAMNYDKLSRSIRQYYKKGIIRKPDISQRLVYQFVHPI
Method in brief: as §1

ETV7 = molecular target: T10, ETV7 (Homo sapiens, UniProt Q9Y603 1-341); details: protein: recombinant; tags: N-terminal GST; dsDNA, one strand shown
T10 sequence: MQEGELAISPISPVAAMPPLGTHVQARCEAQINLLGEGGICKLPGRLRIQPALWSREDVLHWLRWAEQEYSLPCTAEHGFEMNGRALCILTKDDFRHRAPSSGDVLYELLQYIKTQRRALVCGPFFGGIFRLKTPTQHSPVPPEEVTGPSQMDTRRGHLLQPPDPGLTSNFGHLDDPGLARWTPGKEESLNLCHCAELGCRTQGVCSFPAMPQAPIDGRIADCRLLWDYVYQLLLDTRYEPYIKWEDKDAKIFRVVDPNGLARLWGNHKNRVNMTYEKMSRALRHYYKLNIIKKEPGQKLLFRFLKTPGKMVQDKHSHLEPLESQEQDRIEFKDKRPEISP
Method in brief: as §1

ELF5 = molecular target: T11, ELF5 (Homo sapiens, UniProt Q9UKW6-2 1-255); details: protein: recombinant; tags: N-terminal GST; dsDNA, one strand shown
T11 sequence: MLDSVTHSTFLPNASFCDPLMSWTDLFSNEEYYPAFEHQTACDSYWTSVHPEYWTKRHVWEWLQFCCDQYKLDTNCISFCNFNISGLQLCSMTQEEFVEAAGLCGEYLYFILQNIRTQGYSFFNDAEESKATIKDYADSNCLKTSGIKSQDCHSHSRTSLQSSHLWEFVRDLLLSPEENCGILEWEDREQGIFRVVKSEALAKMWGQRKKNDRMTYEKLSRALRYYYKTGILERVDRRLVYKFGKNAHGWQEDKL
Method in brief: as §1

ETV3 = molecular target: T12, ETV3 (Homo sapiens, UniProt P41162-2 1-143); details: protein: recombinant; tags: N-terminal GST; dsDNA, one strand shown
T12 sequence: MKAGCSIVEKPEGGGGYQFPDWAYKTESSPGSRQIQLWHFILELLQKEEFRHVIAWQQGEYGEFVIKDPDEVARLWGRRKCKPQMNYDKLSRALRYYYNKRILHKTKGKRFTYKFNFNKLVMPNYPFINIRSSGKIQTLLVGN
Method in brief: as §1

ETV6 = ETV6 (Homo sapiens, UniProt P41212 1-452); details: protein: recombinant; tags: N-terminal GST; dsDNA, one strand shown
Sequence of ETV6 (P41212 whole entry): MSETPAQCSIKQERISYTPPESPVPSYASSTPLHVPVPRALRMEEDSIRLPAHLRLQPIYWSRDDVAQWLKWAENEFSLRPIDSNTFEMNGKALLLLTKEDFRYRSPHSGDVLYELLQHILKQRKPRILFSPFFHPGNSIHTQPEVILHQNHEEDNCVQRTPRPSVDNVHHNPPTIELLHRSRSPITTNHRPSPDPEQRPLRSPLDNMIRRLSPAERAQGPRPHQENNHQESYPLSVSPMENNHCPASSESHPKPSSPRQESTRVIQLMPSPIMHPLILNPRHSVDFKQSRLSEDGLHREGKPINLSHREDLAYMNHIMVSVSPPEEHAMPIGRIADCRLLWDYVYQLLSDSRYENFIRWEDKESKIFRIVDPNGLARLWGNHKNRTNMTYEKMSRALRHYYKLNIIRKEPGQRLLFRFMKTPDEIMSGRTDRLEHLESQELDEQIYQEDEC
Method in brief: as §1

## TTCTAT
FEV
  binding signal: 1.4 fold enrichment (6-mer frequency, TF over GST control)
ETV5
  binding signal: 1.43 fold enrichment (6-mer frequency, TF over GST control)
HSF1
  binding signal: 2.05 fold enrichment (6-mer frequency, TF over GST control)
SPIC
  binding signal: 1.44 fold enrichment (6-mer frequency, TF over GST control)
ELF4
  binding signal: 1.4 fold enrichment (6-mer frequency, TF over GST control)
ELK4
  binding signal: 1.52 fold enrichment (6-mer frequency, TF over GST control)
ETV2
  binding signal: 1.32 fold enrichment (6-mer frequency, TF over GST control)
ELF3
  binding signal: 1.28 fold enrichment (6-mer frequency, TF over GST control)
CRX
  binding signal: 1.67 fold enrichment (6-mer frequency, TF over GST control)
ETV1
  binding signal: 1.3 fold enrichment (6-mer frequency, TF over GST control)
ERF
  binding signal: 1.46 fold enrichment (6-mer frequency, TF over GST control)
ETV3L
  binding signal: 1.35 fold enrichment (6-mer frequency, TF over GST control)
ETS2
  binding signal: 1.38 fold enrichment (6-mer frequency, TF over GST control)
SPDEF
  binding signal: 1.35 fold enrichment (6-mer frequency, TF over GST control)
ETV7
  binding signal: 1.33 fold enrichment (6-mer frequency, TF over GST control)
ELF5
  binding signal: 1.3 fold enrichment (6-mer frequency, TF over GST control)
ETV3
  binding signal: 1.33 fold enrichment (6-mer frequency, TF over GST control)
ETV6
  binding signal: 1.28 fold enrichment (6-mer frequency, TF over GST control)
